Giardia killer = Small Molecules that selectively kill Giardia lamblia: qHTS; activity change, % at 7.66 µM, hits read low; AID 540267, 2011; Giardia lamblia trophozoite viability; 340,000 compounds, 0.15% hits; in the data active means activity change below about -80%; inconclusive means between about -30% and that limit;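 further: parasites exposed to compound for two days anaerobically before the ATP read; on the % scale 0 is the no-effect control and ±100 the full control effect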
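Each well holds 100 Giardia trophozoites and compound. After two days (48 hrs) at 37 deg C in anaerobic conditions, ATP is quantified by luminescence.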
RORgamma inh = qHTS for inhibitors of ROR gamma transcriptional activity; Drosophila S2 Gal4-RORgamma UAS-luciferase reporter, 20 h; AID 2551, 2010; Potency, µM (titrated, usually from 53.6 µM), for the others: at the highest dose activity change, negative = inhibition, usual class: inhibitors; 310,000 compounds, 5.4% hits; further: potency means the concentration at half of the fitted maximal effect; on the % scale 0 is the no-effect control and ±100 the full control effect; nearly all actives have a fitted effect of over 60% in size
Target sequence (P51450 whole entry, looked up, the tested form may be a part): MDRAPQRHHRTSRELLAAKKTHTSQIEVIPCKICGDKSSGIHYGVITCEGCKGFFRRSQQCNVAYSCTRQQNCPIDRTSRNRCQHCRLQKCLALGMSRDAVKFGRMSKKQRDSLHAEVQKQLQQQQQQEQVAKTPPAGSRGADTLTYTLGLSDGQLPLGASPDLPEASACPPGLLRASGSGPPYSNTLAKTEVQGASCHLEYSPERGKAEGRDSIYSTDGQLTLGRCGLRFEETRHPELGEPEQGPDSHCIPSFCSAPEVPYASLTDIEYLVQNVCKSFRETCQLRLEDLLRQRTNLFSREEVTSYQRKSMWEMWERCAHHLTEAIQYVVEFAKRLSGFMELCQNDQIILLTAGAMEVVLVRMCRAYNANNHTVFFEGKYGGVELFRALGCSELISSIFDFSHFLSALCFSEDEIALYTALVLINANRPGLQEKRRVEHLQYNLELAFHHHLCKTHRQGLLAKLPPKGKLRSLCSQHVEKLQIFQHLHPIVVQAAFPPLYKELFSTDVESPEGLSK
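Luminescence from a UAS-regulated Photinus luciferase reporter in stably transfected Drosophila Schneider cells is measured; decreased signal marks ROR gamma inhibition. Fusion expression is induced by 700 uM copper sulfate for 20 hr.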
BRCA1 expr up = qHTS Assay to Identify Small Molecule Activators of BRCA1 Expression | MCF7-BRCA1-FFLuc reporter, luminescence, 48 h; response scale: scaled: vehicle 0%, 10 µM genistein 100% | Potency, µM (highest dose often 46.1 µM), for inactives: at the top dose activation, most hits filed as activators | 380,000 compounds, 1.1% hits; further: potency means the concentration at half of the fitted maximal effect; nearly all actives have a fitted effect of over 80% in size
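Cells: MCF7-BRCA1-FFLuc, 2000/well. Exposure: 48 h, 37 °C, 5% CO2. Read: luminescence, 15 min post-substrate. Controls: genistein 10 microM (maximal activation), DMSO (neutral).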
ELG1 repair inh = qHTS screen for small molecules that inhibit ELG1-dependent DNA repair in human embryonic kidney (HEK293T) cells expressing luciferase-tagged ELG1 | 330,000 compounds, 2.3% hits | Potency, µM (doses to about 46.1 µM), for the others: top-dose activity change, negative = inhibition, usual class: inhibitors | HEK293T ELG1-luciferase reporter, luminescence, 16 h; DNA damage induced by 5-fluorouridine; further: potency means the concentration at half of the fitted maximal effect; on the % scale 0 is the no-effect control and ±100 the full control effect; nearly all actives have a fitted effect of over 55% in size
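Quantitative HTS, concentration-response format. 2,000 cells/well co-treated with 5-fluorouridine and compound, 16 hr in 5% CO2 at 37 °C; ONE-Glo luminescence read after 30 min.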
VP16 counter = VP16 counterscreen qHTS for inhibitors of ROR gamma transcriptional activity | Potency, µM (highest dose often 53.6 µM), for the others: at the top dose activity, negative = inhibition, hits mostly inhibitors | Drosophila S2 Gal4-VP16 UAS-luciferase, luminescence, 20 h | 310,000 compounds, 3.5% hits | AID 2546, 2010;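 further: Gal4-VP16 expression switched on by copper sulfate through the metallothionein promoter; potency means the concentration at half of the fitted maximal effect; on the % scale 0 is the no-effect control and ±100 the full control effect; nearly all actives have a fitted effect of over 50% in size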
p53 reactivation = qHTS assay for re-activators of p53 using a Luc reporter; H1299 p53-A138V BP100-luciferase reporter, luminescence, 24 h; Potency, µM (series often up to 92.2 µM), for the others: at the highest dose activity change, positive = activation, hits mostly activators; 320,000 compounds, 0.063% hits; AID 504706, 2011; further: potency means the concentration at half of the fitted maximal effect; % of control where 0% means no effect; nearly all actives have a fitted effect of over 45% in size
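p53-null H1299 cells stably carrying temperature-sensitive p53-A138V and a BP100-luciferase reporter were pinned with compounds (4-point, 1:5 series) and held 24 hrs at 37 deg C. Luminescence was read 10 min after detection reagent.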
An asterisk follows results filed as active. An excerpt weighted towards active compounds, which were near 7.6% of everything screened. Unless noted, the call rests on the fitted dose curve; in most records, active means well fitted curve in the direction sought with a large enough effect; inconclusive means small, poorly fitted or top-dose-only effect, or another doubt; inactive means no such curve, though single readings can be large; an effect the other way counts as inactive or inconclusive.

Cc1nn(C)c(C)c1CN(Cc1nc(-c2cc(F)ccc2F)oc1C)C1CC1 was read as Giardia killer -0.6, RORgamma inh 28.2µM*, BRCA1 expr up -11.9%, ELG1 repair inh -25.4%, VP16 counter -8.6% and p53 reactivation -1.5%.
For CCCCNCc1cc(Br)c(OCC(=O)N2CCOCC2)c(OC)c1 the results were Giardia killer 8.4, RORgamma inh -13.4%, BRCA1 expr up -8.5%, ELG1 repair inh 5.6%, VP16 counter 2.4% and p53 reactivation 12.4%.
Screening CCOc1ccc(C(=O)NC(=S)Nc2cccc(NC(=O)c3ccco3)c2)cc1[N+](=O)[O-] returned Giardia killer 3.4, RORgamma inh 6.31µM*, BRCA1 expr up -19.4%, ELG1 repair inh 23.1µM*, VP16 counter 7.08µM* and p53 reactivation 0.4%.
For CN(C)S(=O)(=O)c1ccc(Cl)c(NC(=O)COC(=O)C2CCCO2)c1 (centres undefined) the results were Giardia killer -1.9, RORgamma inh 32.6%, BRCA1 expr up 4.6%, ELG1 repair inh 3.8%, VP16 counter 3.1% and p53 reactivation 1.6%.
COc1ccc2oc(=O)c(C(=O)NCCc3ccc(OC)c(OC)c3)cc2c1 was read as Giardia killer 14.2, RORgamma inh -11.5%, BRCA1 expr up -27.7%, ELG1 repair inh inconclusive and VP16 counter -4.0%.
O=C(Nc1c(F)cccc1F)c1ccc(-n2cncn2)nc1 was read as Giardia killer 5.3, RORgamma inh 1.1%, BRCA1 expr up 13.9%, ELG1 repair inh 3.1%, VP16 counter 1.5% and p53 reactivation 2.0%.
`CC1CCN(C(=O)c2[nH]cnc2C(=O)NCCCCCNC(=O)OC(C)(C)C)CC1` gave Giardia killer 1.9, BRCA1 expr up 0.0%, ELG1 repair inh -8.9% and p53 reactivation 10.4%.
`CCCSc1nc(-n2ncc(C#N)c2N)c2c3c(sc2n1)CCC(C)C3` (centres undefined) gave Giardia killer -15.2, RORgamma inh -6.2%, BRCA1 expr up -31.5%, ELG1 repair inh inconclusive, VP16 counter 13.8% and p53 reactivation -0.8%.
For Cc1ccc(/C=C2\SC(=S)N(CCCC(=O)Nc3ccc(O)cc3)C2=O)cc1 the results were Giardia killer -1.7, RORgamma inh 0.0501µM*, BRCA1 expr up -90.2%, ELG1 repair inh 8.0% and p53 reactivation 1.6%.
COc1cc(/C=N/Nc2ccc(C(=O)O)cc2)cc(OC)c1OC was read as Giardia killer -2.3, RORgamma inh inconclusive, BRCA1 expr up 111.3%, ELG1 repair inh inconclusive, VP16 counter inconclusive and p53 reactivation 12.2%.
Screening CCOC(=O)c1c(NC(=O)CS(=O)(=O)c2cn(CC)c3ccccc23)sc2c1CCCC2 returned Giardia killer -25.4, RORgamma inh 29.3%, BRCA1 expr up -33.9%, ELG1 repair inh -8.7%, VP16 counter 3.9% and p53 reactivation -6.5%.
Cc1cccc(C)c1NC(=O)c1cccc2c1-c1ccccc1C2=O was read as Giardia killer 5.9, RORgamma inh 3.4%, BRCA1 expr up -0.1%, ELG1 repair inh 19.9%, VP16 counter -12.2% and p53 reactivation -2.6%.
`CC1=NNC(=O)/C1=C\c1cn(-c2ccccc2)nc1-c1ccc(Cl)cc1` gave Giardia killer 3.3, RORgamma inh 5.01µM*, BRCA1 expr up -94.2%, ELG1 repair inh 9.2µM*, VP16 counter 3.16µM* and p53 reactivation -15.6%.
`CCn1cc(C(=O)NCc2ccco2)c(=O)c2cc(S(=O)(=O)N3CCC(C)CC3)ccc21` gave Giardia killer 18.4, RORgamma inh 0.7%, BRCA1 expr up -51.2%, ELG1 repair inh 10.3µM*, VP16 counter 3.8% and p53 reactivation inconclusive.
For CCOC(=O)c1[nH]cnc1C(=O)Nc1cccc(OC)c1 the results were Giardia killer -3.2, RORgamma inh -16.6%, BRCA1 expr up -15.3%, ELG1 repair inh 0.8%, VP16 counter 1.3% and p53 reactivation -3.1%.
